Measurements published in PubChem BioAssay (Tox21).
Values without a mark were called inactive. Inconclusive results are not listed. Where a call stands in place of a potency, no number is given. The source made the active and inactive calls. Unless noted, calls come from the whole dose curve.

Key:
[1] = Nuclear factor erythroid 2-related factor 2/antioxidant responsive element (Nrf2/ARE) small molecule agonists: qHTS cell viability counter screen in human keratinocytes (AID 1919968; active = well fitted curve in the direction sought with a large enough effect in the repeat runs; an effect the other way counts as inactive or inconclusive; note: nearly all actives have a fitted effect of over 55% in size; note: potency is the fitted concentration of half-maximal effect)
How it was run: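 Cells of the KeratinoSens line were plated at 1,500 per well and left for 5 h before compound transfer from DMSO stocks. After a 23 h incubation (37 C, 5% CO2), CellTiter-Fluor was added. Signal was taken as fluorescence intensity 1 h later.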

[2] = target: Gonadotropin-releasing hormone receptor (Homo sapiens) (UniProt P30968); assay: Human gonadotropin-releasing hormone receptor (GnRHR) small molecule agonists, calcium flux assay in GnRHR-HEK293 cells (AID 1920063); note: nearly all actives have a fitted effect of over 35% in size
How it was run: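 Compounds dissolved in DMSO are pin-transferred onto dye-loaded GnRHR-HEK293 cells, which were seeded 18 h before at 37 C/5% CO2. Calcium signal is read as fluorescence intensity at 1 s intervals for 3 min.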

[3] = target: KiSS-1 receptor (Homo sapiens) (UniProt Q969F8); assay: Human kisspeptin (KISS1R) small molecule agonists, calcium flux assay in KISS1R-HEK293 cells (AID 1920064; active = well fitted curve in the direction sought with a large enough effect in the repeat runs; an effect the other way counts as inactive or inconclusive)
How it was run: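 Cell line: HEK293, stable human KISS1R. Dye loading 1 h at 37 C after 18 h culture. Read: kinetic fluorescence, 480/540 nm, 3 min at 1 s intervals.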

[4] = G protein-coupled receptor (GPCR) small molecule agonists, calcium flux assay: HEK293 wild type cell line counter screen (AID 1920065)
How it was run: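 Tox21 10K compounds, 15 concentrations each in triplicate, pin-transferred in DMSO onto dye-loaded cells; kinetic read at 480/540 nm for 3 min, 1 s intervals.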

[5] = p53 small molecule agonists, cell-based qHTS assay with human liver microsomes: qHTS cell viability counter screen (AID 1963579); note: nearly all actives have a fitted effect of over 45% in size; note: potency is the fitted concentration of half-maximal effect
How it was run: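 Metabolically activated exposure: compounds, human liver microsomes and NADPH (0.5 mg/mL final apiece) were added to p53RE-bla cells seeded 5 h earlier, left 16 h at 37 C, and then assessed for viability by CellTiter-Glo luminescence.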

[6] = p53 small molecule agonists, cell-based qHTS assay with rat liver microsomes: qHTS cell viability counter screen (AID 1963580); note: nearly all actives have a fitted effect of over 45% in size
How it was run: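 Counter screen for cytotoxicity under metabolic activation: rat liver microsomes and NADPH, 0.5 mg/mL final each, added with compounds to p53RE-bla HCT-116 cells; 16 h at 37 C, then ATP luminescence read.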

[7] = p53 small molecule agonists, cell-based qHTS assay: qHTS cell viability counter screen (AID 1963581); note: nearly all actives have a fitted effect of over 45% in size
How it was run: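 ATP content measured by luminescence in HCT-116 p53RE-bla cells treated 16 h at 37 C, same wells as the reporter screen.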

[8] = target: 5-hydroxytryptamine receptor 2A (Homo sapiens) (UniProt P28223); assay: 5-hydroxytryptamine receptor 2A (HTR2A) small molecule antagonists, cell-based qHTS assay (AID 1963586); note: nearly all actives have a fitted effect of over 45% in size
How it was run: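 CHO cells stably expressing human HTR2A were plated for 18 h at 37 C, then loaded with calcium dye for 1 h. Compounds were preincubated 5 min at room temperature before DOI (4 nM solution) was added. Kinetic fluorescence was read for 3 min.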

[9] = target: 5-hydroxytryptamine receptor 2A (Homo sapiens) (UniProt P28223); assay: 5-hydroxytryptamine receptor 2A (HTR2A) small molecule agonists, cell-based qHTS assay (AID 1963587); note: nearly all actives have a fitted effect of over 30% in size
How it was run: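 HTR2A-CHO cells, plated 18 h at 37 C/5% CO2, dye-loaded 1 h at 37 C; compounds in DMSO added by pin tool (agonist mode). Intracellular calcium flux read as kinetic fluorescence on FDSS over 2 min at 1 s intervals.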

[10] = target: Muscarinic acetylcholine receptor M1 (Homo sapiens) (UniProt P11229); assay: Cholinergic receptor muscarinic 1 (CHRM1) small molecule agonists, cell-based qHTS assay (AID 1963589); note: nearly all actives have a fitted effect of over 35% in size
How it was run: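 Homogeneous fluorescence calcium flux, agonist mode. Human M1-expressing CHO cells; compound dosed at 15 concentrations, three independent runs; signal sampled every 1 sec.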

[11] = target: Beta-2 adrenergic receptor (Homo sapiens) (UniProt P07550); assay: Adrenergic beta2 receptor (ADRB2) small molecule antagonists, cell-based qHTS assay (AID 1963592); note: series mostly up to about 92 µM; nearly all actives have a fitted effect of over 50% in size
How it was run: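 Assay format: CHO-ADRB2 cells, 18-20hr seeding at 37C/5% CO2, then compound plus 1nM isoproterenol agonist mix for 0.5hr RT. Homogeneous time-resolved fluorescence cAMP detection after 1hr, expressed as 665/615 nm ratio.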

[12] = target: D(2) dopamine receptor (Homo sapiens) (UniProt P14416); assay: Dopamine D2 receptor (DRD2) small molecule antagonists, cell-based qHTS assay (AID 1963595; active = well fitted inhibition curve with a large enough effect in the signal ratio in the repeat runs, with a control signal flat; the % refers to the signal ratio)
How it was run: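 Readout: HTRF cAMP, cAMP-d2 competing with cellular cAMP for anti-cAMP cryptate, read after 1 h. Cells: DRD2-HEK293. Conditions: 0.1 mM Ro20-1724, 12 nM quinpirole, 200 nM NKH477, 30 min RT.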

[13] = target: Muscarinic acetylcholine receptor M1 (Homo sapiens) (UniProt P11229); assay: Cholinergic receptor muscarinic 1 (CHRM1) small molecule antagonists, cell-based qHTS assay (AID 1963588); note: nearly all actives have a fitted effect of over 40% in size; note: potency is the fitted concentration of half-maximal effect
How it was run: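 Compounds were tested at 15 concentrations in three independent runs. Dye-loaded CHRM1-CHO cells were exposed 5 min at room temperature before stimulation by acetylcholine added at 50nM. Intracellular calcium was read kinetically on FDSS for 3 min.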

[14] = target: D(2) dopamine receptor (Homo sapiens) (UniProt P14416); assay: Dopamine D2 receptor (DRD2) small molecule agonists, cell-based qHTS assay (AID 1963594); note: nearly all actives have a fitted effect of over 35% in size
How it was run: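 HEK293 cells stably expressing DRD2 were cultured 24 h at 37 C, then given Ro20-1724 (0.1 mM final) and compounds for 10 min at room temperature. NKH477 (200nM) was then added for 30 min. cAMP was read by HTRF.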

[15] = cAMP Responsive Elements (CRE) small molecule agonists, cell-based qHTS assay (AID 1963590)
How it was run: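 HEK 293T cells stably bearing CRE-bla were plated at 2,000 cells per well and rested 18 h. Compounds, positive controls or DMSO were added for 3 h at 37 C. LiveBLAzer B/G substrate was then loaded for 2 h at room temperature.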

[16] = cAMP Responsive Elements (CRE) small molecule antagonists, cell-based qHTS assay (AID 1963591; active = well fitted inhibition curve with a large enough effect in the signal ratio in the repeat runs, not every such curve was filed as active; the % refers to the signal ratio)
How it was run: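 First, CRE-bla HEK293T cells settled 18 h at 37 C. Next, compound and 0.25 uM final NKH477 were applied for 3 h. Last, LiveBLAzer B/G substrate was loaded for 2 h at room temperature.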

[17] = target: Beta-2 adrenergic receptor (Homo sapiens) (UniProt P07550); assay: Adrenergic beta2 receptor (ADRB2) small molecule agonists, cell-based qHTS assay (AID 1963593);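 note: CHO cells stably overexpressing human ADRB2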
How it was run: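 CHO cells stably over-expressing ADRB2 were plated overnight at 37C, then dosed with compounds plus a stimulation mix containing 100uM IBMX and 25uM Ro-20-1724 for 0.5hr at room temperature. cAMP was measured by HTRF competition, 1hr.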

Chain of Beta-2 adrenergic receptor (Homo sapiens) (P07550 whole entry, looked up): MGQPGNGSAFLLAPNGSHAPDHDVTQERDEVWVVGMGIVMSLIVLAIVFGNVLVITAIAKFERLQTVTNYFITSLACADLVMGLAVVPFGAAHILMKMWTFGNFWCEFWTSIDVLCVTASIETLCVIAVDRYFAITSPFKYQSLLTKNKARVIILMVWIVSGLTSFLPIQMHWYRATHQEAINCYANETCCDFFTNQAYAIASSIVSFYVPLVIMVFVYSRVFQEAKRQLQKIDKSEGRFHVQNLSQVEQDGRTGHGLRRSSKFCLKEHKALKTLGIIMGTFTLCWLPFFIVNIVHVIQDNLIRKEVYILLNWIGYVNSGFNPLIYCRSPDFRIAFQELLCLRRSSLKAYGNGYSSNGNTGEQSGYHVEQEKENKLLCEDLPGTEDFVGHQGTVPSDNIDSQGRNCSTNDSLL
Chain of Gonadotropin-releasing hormone receptor (Homo sapiens) (P30968 whole entry, looked up): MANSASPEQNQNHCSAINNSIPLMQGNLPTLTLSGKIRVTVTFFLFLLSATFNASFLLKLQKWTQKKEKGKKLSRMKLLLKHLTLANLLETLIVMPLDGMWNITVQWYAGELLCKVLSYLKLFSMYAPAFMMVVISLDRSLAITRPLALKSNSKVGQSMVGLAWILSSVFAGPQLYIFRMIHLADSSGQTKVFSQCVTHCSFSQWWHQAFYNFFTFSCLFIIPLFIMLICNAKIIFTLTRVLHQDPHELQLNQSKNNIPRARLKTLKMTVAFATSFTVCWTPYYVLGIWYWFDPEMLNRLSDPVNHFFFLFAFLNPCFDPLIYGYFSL
Chain of D(2) dopamine receptor (Homo sapiens) (P14416 whole entry, looked up): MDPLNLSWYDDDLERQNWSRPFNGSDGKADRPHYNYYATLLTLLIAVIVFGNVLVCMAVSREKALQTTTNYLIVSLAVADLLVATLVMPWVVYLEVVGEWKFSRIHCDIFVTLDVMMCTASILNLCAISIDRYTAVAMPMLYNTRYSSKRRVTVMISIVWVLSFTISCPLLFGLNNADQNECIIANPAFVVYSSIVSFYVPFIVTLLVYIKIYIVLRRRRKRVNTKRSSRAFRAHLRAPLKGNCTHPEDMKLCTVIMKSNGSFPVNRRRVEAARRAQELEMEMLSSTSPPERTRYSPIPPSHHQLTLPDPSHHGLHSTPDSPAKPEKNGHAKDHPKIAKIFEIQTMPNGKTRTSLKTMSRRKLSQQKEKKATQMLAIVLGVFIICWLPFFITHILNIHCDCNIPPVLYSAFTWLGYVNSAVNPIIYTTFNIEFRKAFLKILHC
Chain of KiSS-1 receptor (Homo sapiens) (Q969F8 whole entry, looked up): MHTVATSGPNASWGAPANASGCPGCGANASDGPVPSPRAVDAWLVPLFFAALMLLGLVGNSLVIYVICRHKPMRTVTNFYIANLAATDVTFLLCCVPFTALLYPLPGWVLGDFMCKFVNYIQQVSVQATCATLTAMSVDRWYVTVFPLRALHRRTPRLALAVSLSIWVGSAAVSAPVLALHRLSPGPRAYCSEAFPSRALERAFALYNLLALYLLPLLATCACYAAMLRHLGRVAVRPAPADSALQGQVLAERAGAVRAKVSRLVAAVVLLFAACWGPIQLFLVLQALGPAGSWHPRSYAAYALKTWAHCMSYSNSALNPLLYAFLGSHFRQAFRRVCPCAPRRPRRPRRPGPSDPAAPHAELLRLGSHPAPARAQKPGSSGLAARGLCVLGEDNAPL
Chain of Muscarinic acetylcholine receptor M1 (Homo sapiens) (P11229 whole entry, looked up): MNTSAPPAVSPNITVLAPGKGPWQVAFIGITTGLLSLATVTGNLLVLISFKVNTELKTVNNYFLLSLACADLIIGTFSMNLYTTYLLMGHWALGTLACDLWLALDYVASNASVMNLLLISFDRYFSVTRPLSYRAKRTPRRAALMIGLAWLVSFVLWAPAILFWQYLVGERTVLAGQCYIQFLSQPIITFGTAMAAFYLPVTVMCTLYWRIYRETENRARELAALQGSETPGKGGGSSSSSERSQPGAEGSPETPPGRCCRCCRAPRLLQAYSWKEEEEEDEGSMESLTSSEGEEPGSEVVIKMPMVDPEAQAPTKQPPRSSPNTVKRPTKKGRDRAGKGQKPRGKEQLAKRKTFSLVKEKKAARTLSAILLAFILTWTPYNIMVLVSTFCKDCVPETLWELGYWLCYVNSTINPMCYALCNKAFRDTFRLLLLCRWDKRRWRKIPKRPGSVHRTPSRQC
Chain of 5-hydroxytryptamine receptor 2A (Homo sapiens) (P28223 whole entry, looked up): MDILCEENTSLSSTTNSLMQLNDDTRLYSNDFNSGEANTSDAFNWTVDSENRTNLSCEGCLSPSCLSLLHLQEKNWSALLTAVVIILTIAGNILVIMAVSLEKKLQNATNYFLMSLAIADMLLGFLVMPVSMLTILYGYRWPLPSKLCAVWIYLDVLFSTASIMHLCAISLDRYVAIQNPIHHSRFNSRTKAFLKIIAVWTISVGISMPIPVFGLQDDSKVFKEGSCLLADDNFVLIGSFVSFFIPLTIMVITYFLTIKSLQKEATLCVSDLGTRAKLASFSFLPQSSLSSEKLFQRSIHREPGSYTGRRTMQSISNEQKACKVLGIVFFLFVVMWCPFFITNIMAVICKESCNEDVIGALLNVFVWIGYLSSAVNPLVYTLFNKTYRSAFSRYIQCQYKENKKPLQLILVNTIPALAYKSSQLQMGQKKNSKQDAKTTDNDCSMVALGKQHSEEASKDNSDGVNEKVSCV

SMILES: CCCCCCC[N+](CC)(CC)CCCCc1ccc(Cl)cc1
- Potency [1]: inactive
- Potency [2]: inactive
- Potency [3]: inactive
- Potency [4]: inactive
- Potency [5]: inactive
- Potency [6]: inactive
- Potency [7]: inactive
- Potency [8]: inactive
- Potency [9]: inactive
- Potency [10]: inactive
- Potency [11]: inactive
- Potency [12]: inactive

SMILES: Cc1oc(=O)oc1CN1CCN(c2cc3c(cc2F)c(=O)c(C(=O)O)c2n3C(C)S2)CC1 (stereo not drawn)
- Potency [1]: inactive
- Potency [2]: inactive
- Potency [3]: inactive
- Potency [4]: inactive
- Potency [5]: inactive
- Potency [6]: inactive
- Potency [7]: inactive
- Potency [8]: inactive
- Potency [9]: inactive
- Potency [13]: inactive
- Potency [10]: inactive
- Potency [14]: inactive

SMILES: COc1ccc(CCN(C)CCCN2CCc3cc(OC)c(OC)cc3CC2=O)cc1OC
- Potency [1]: inactive
- Potency [2]: inactive
- Potency [3]: inactive
- Potency [4]: inactive
- Potency [5]: inactive
- Potency [6]: inactive
- Potency [7]: inactive
- Potency [9]: inactive
- Potency [13]: inactive
- Potency [10]: inactive
- Potency [15]: inactive
- Potency [16]: inactive
- Potency [11]: inactive
- Potency [14]: inactive
- Potency [12]: inactive

SMILES: c1ccc(CN(Cc2ccccc2)Cc2ccccc2)cc1
- Potency [1]: inactive
- Potency [2]: inactive
- Potency [3]: inactive
- Potency [4]: inactive
- Potency [5]: inactive
- Potency [7]: inactive
- Potency [8]: inactive
- Potency [9]: inactive
- Potency [13]: inactive
- Potency [10]: inactive
- Potency [15]: inactive
- Potency [16]: inactive
- Potency [11]: inactive
- Potency [17]: inactive
- Potency [14]: inactive
- Potency [12]: inactive

SMILES: CC1(C)C(=O)N(Br)C(=O)N1Br
- Potency [1]: inactive
- Potency [2]: inactive
- Potency [3]: inactive
- Potency [4]: inactive
- Potency [5]: inactive
- Potency [6]: inactive
- Potency [7]: inactive
- Potency [9]: inactive
- Potency [13]: inactive
- Potency [15]: inactive
- Potency [16]: inactive
- Potency [11]: inactive
- Potency [17]: inactive
- Potency [14]: inactive
- Potency [12]: inactive

SMILES: O=C1OC(=O)c2c(Br)c(Br)c(Br)c(Br)c21
- Potency [1]: inactive
- Potency [2]: inactive
- Potency [3]: inactive
- Potency [4]: inactive
- Potency [5]: inactive
- Potency [7]: inactive
- Potency [8]: inactive
- Potency [9]: inactive
- Potency [10]: inactive
- Potency [15]: inactive
- Potency [16]: inactive
- Potency [11]: inactive
- Potency [17]: inactive
- Potency [14]: inactive
- Potency [12]: inactive

SMILES: OCCCCCCCCCCCCBr
- Potency [1]: inactive
- Potency [2]: inactive
- Potency [3]: inactive
- Potency [4]: inactive
- Potency [5]: inactive
- Potency [6]: inactive
- Potency [8]: inactive
- Potency [9]: inactive
- Potency [13]: inactive
- Potency [10]: inactive
- Potency [16]: inactive
- Potency [11]: inactive
- Potency [14]: inactive
- Potency [12]: inactive

SMILES: CCCCCCCC#N
- Potency [1]: inactive
- Potency [2]: inactive
- Potency [3]: inactive
- Potency [4]: inactive
- Potency [5]: 32.4 µM (active)
- Potency [7]: inactive
- Potency [10]: inactive
- Potency [15]: inactive
- Potency [16]: inactive
- Potency [11]: inactive
- Potency [17]: inactive
- Potency [14]: inactive

SMILES: Cc1[nH]c(C)c(Cl)c(=O)c1Cl
- activity change, negative = cytotoxicity [1]: 5.34% [at 19 µM]
- activity change [2]: -0.0007% [at 11.8 µM, hits give high values]
- activation [3]: -1.04% [at 15.8 µM]
- activation [4]: -1.57% [at 11.8 µM]
- activity change, negative = cytotoxicity [5]: -0.426% [at 13.5 µM]
- activity change, negative = cytotoxicity [6]: 4.54% [at 13.5 µM]
- activity change, negative = cytotoxicity [7]: 15.4% [at 13.5 µM]
- activity, negative = inhibition [8]: 81.1% [at 12.7 µM]
- activity, negative = inhibition [13]: 9.6% [at 12.6 µM]
- activation [10]: 0.215% [at 15.8 µM]
- activity change, negative = inhibition [16]: -0.412% [at 18.9 µM]
- activity change, negative = inhibition [11]: -0.0462% [at 19 µM]
- activation [17]: 13.3% [at 19 µM]
- activation [14]: -3.57% [at 19 µM]
- activity change, negative = inhibition [12]: 7.52% [at 18.9 µM]

SMILES: CCCCCCCOC(=O)CCC
- Potency [1]: inactive
- Potency [2]: inactive
- Potency [3]: inactive
- Potency [4]: inactive
- Potency [5]: inactive
- Potency [7]: inactive
- Potency [8]: inactive
- Potency [9]: inactive
- Potency [13]: inactive
- Potency [10]: inactive
- Potency [15]: inactive
- Potency [11]: inactive
- Potency [17]: inactive
- Potency [14]: inactive
- Potency [12]: inactive

SMILES: O=C(O)/C=C/c1ccc(O)c(O)c1
- Potency [1]: inactive
- Potency [2]: inactive
- Potency [3]: inactive
- Potency [4]: inactive
- Potency [5]: inactive
- Potency [6]: inactive
- Potency [7]: inactive
- Potency [8]: inactive
- Potency [9]: inactive
- Potency [13]: inactive
- Potency [17]: inactive
- Potency [14]: inactive
- Potency [12]: inactive

SMILES: COc1ccc2cc1Oc1ccc(cc1)C[C@H]1c3c(cc4c(c3Oc3cc5c(cc3OC)CCN(C)[C@@H]5C2)OCO4)CCN1C
- Potency [1]: 23.7 µM (active)
- Potency [2]: inactive
- Potency [3]: inactive
- Potency [4]: inactive
- Potency [5]: inactive
- Potency [6]: inactive
- Potency [8]: inactive
- Potency [13]: 20.5 µM (active)
- Potency [10]: inactive
- Potency [11]: inactive
- Potency [14]: inactive

SMILES: CCCCN(CCC(=O)OCC)C(C)=O
- Potency [1]: inactive
- Potency [2]: inactive
- Potency [3]: inactive
- Potency [4]: inactive
- Potency [5]: inactive
- Potency [6]: inactive
- Potency [7]: inactive
- Potency [8]: inactive
- Potency [13]: inactive
- Potency [15]: inactive
- Potency [16]: inactive
- Potency [11]: inactive
- Potency [17]: inactive
- Potency [14]: inactive
- Potency [12]: inactive

SMILES: Nc1c[n+](N2CCOCC2)no1
- Potency [1]: inactive
- Potency [2]: inactive
- Potency [3]: inactive
- Potency [4]: inactive
- Potency [6]: inactive
- Potency [7]: inactive
- Potency [8]: inactive
- Potency [9]: inactive
- Potency [13]: inactive
- Potency [10]: inactive
- Potency [15]: inactive
- Potency [16]: inactive
- Potency [11]: inactive
- Potency [17]: inactive
- Potency [14]: inactive
- Potency [12]: inactive

SMILES: O=C1Cc2ccccc2N1c1c(Cl)cccc1Cl
- Potency [1]: inactive
- Potency [2]: inactive
- Potency [3]: inactive
- Potency [4]: inactive
- Potency [5]: inactive
- Potency [6]: inactive
- Potency [8]: inactive
- Potency [10]: inactive
- Potency [11]: inactive
- Potency [17]: inactive
- Potency [14]: inactive
- Potency [12]: inactive
